# From ChEMBL document CHEMBL3988442, “University of Dundee, Small-Polar-MMV Screening Library” (2021)
# Screen size: about 38,000 compounds; about 1,200 (3.2%) showed an effect of 50% or more. The median lay at about -58%. This is one part of a sample in which strong results are shown more often than they occur.
# Test system: Plasmodium falciparum
# Assay: Calibr Malaria Delayed Death Assay SOP
# Type: functional, organism-based
# Design: scale not given: in the data most compounds retested in dose-response had high values
# Conditions: concentration 4.99e-06 (unit not given; other assays of the set use mol/L)
row,Structure (SMILES),Percent Effect [%]
1,CC(C)c1nnc(CN(C)Cc2ccccc2-c2ccccc2)o1,-137.8
2,COc1cc2nc(C)n(CC(=O)NCCC(C)C)c(=O)c2cc1OC,-84.85
3,O=c1[nH][nH]cc1-c1ccnc(NCCc2ccc(F)cc2)n1,-53.75
4,COc1ccc(CN2C[C@H]3CCC[C@@H](CN(C)C4CC4)[C@H]3C2)cn1.O=C(O)C(F)(F)F.O=C(O)C(F)(F)F,77
5,Cc1nc(C)n(CC2CCCN(Cc3nc(-c4ccco4)no3)C2)n1 (stereo not given),-26.23
6,CC(NC(=O)NCC1(c2ccc(F)cc2)CCCC1)c1nncn1C (stereo not given),-7.891
7,CNC(=O)CCc1cc(C2CCNCC2)nc(C)n1.Cl.Cl,-15.84
8,CNS(=O)(=O)C1CCN(c2cc(C(C)C)nc(C(C)C)n2)C1 (stereo not given),-29.56
9,Cc1c(CN(C)c2cc(C3CCCNC3)ncn2)[nH]c2ccccc12 (stereo not given),11.41
10,CC(CN1CC[C@@H]2CCCC[C@@H]2C1)n1cnc2ccccc21 (stereo not given in full),-12.48
11,Cc1nc[nH]c1CN1CCCN(c2nc3ccccc3s2)CC1,54.13
12,Cn1c(=O)oc2cc(S(=O)(=O)N3CCC(c4ccccc4)C3)c(Cl)cc21 (stereo not given),-8.531
13,CO[C@H]1CN(C(C)C)C[C@@H]1NC(=O)Nc1ccc2oc(C)cc2c1,-10.12
14,CCN1CCN(c2ccc(NC(C)c3nc(C(C)C)no3)c(C)c2)CC1 (stereo not given),-29.45
15,CN(C)c1no[n+]([O-])c1-c1ccccc1,-137.1
16,CCO[C@H]1COC[C@@H]1NC(=O)CCc1nc(-c2ccccc2)no1,-93.65
17,CC(NCc1cn(CCC(N)=O)c2ccccc12)c1nncn1C (stereo not given),-188.2
18,Cc1ccc(-n2cnnn2)cc1NCC(=O)Nc1ccccc1Cl,78.71
19,CC(C)(C)OC(=O)N1CCN(S(=O)(=O)CCCC#N)C2(CCCCC2)C1,-7.011
20,Cc1ccc2[nH]c(CN3CC[C@@H](N4CCN(C)CC4)[C@H](O)C3)c(C)c2c1,-45.01

row,Structure (SMILES),Percent Effect [%]
1,CCc1nc(CN(C)CC(=O)OC(C)(C)C)cs1,-47.19
2,c1coc(CN2CCO[C@@]3(CCC[C@@H]3COCc3nccs3)C2)c1,10.79
3,Cc1ccc2nc(CN3CCN(C4CCCC4)C(=O)C3)cc(O)c2c1,-147.5
4,COc1ccccc1CNC(C)c1ccc2[nH]c(=O)[nH]c2c1 (stereo not given),-107.7
5,Cc1cc(F)cc2c(N3CCC(S(N)(=O)=O)CC3)c(C#N)cnc12,-75.95
6,Cc1ccccc1C(NC(=O)NCC1(CO)CC1)C1CC1 (stereo not given),-98.91
7,COCc1nn(C(C)C)c2c1CCN(Cc1ccc(C)o1)C2.O=C(O)C(F)(F)F,-30.71
8,CN(Cc1cc(Cl)cc2cccnc12)CC1CCN(CCO)CC1,88.36
9,COc1ncccc1C(Cc1ccsc1)NC(=O)Cn1cccnc1=O (stereo not given),-43.2
10,CCCc1cc(CNC(=O)Cc2cc(C)no2)on1,-176
11,COCC(=O)N(Cc1cccc(C)c1)Cc1ccccc1OC,-1.416
12,Cc1cc(CN2CCC(C3CCN(CCc4ccccc4)CC3)C2)[nH]n1 (stereo not given),93.56
13,Cc1csc(NC(=O)C2CCN(Cc3cccc4c3OCCO4)CC2)n1,-33.92
14,COc1cccn(CC(=O)N(C)Cc2ccoc2)c1=O,-45.98
15,N#Cc1cccc(OCCN2CCCC2C(=O)N2CCSCC2)c1 (stereo not given),50.57
16,O=C(c1c(O)cnc2ccccc12)N1CCCSCC1,-75.93
17,CCC(Nc1cccc(Oc2ccccn2)c1)C(N)=O (stereo not given),-89.12
18,CC(C)C1CCCN1C(=O)c1ccc(-n2ncc(C#N)c2N)cc1 (stereo not given),71.17
19,CCNS(=O)(=O)c1cnccc1N1CCN(CCO)CC1,-122.2
20,Cn1cc(CN2CCCC(CCc3c(F)cccc3F)C2)cn1 (stereo not given),78.37

row,Structure (SMILES),Percent Effect [%]
1,CC(C)c1nc(C2CCCN(c3nccc(C(F)(F)F)n3)C2)no1 (stereo not given),-82.41
2,CN(C)[C@@H]1CCN(S(=O)(=O)c2cn(C)cn2)[C@H]1Cc1cccnc1.O=C(O)C(F)(F)F.O=C(O)C(F)(F)F.O=C(O)C(F)(F)F,-62.43
3,COc1ccc(Cn2c(Cc3c(C)n[nH]c3C)n[nH]c2=O)cc1,-40.64
4,Cc1ncsc1C(=O)NC1CCN(CC(N)=O)CC1,-67.12
5,CN(CC1COCCO1)c1ncnc2cc(F)ccc12 (stereo not given),-82.12
6,CC(=O)Nc1ccc(SCCCC(=O)NCC2CCCO2)nn1 (stereo not given),-99.67
7,O=C(Nc1ccccn1)C1CCN(Cc2cccc3c2OCCO3)CC1,-6.102
8,CCOC(=O)CC1(Nc2nc(C)nc3c2cnn3C)CCCCC1,-28.38
9,O=C(CCO)N1CC[C@@H]2CN(C(=O)c3ccco3)CCO[C@@H]2C1,-32.06
10,CCN1CCCC(O)(CN(C)Cc2ccccc2F)C1 (stereo not given),56.49
11,O=C(c1cc(Cl)ccc1OC1CCN(C2CCCC2)CC1)N1CC(O)C1,-105.7
12,CC(=O)Nc1c(C)noc1/C=C\c1ccc(S(=O)(=O)N2CCCC2)cc1,10.91
13,COc1ccc(OCCN(C)CCCn2cnc3c(N)ncnc32)cc1,-97.62
14,CCn1ncnc1CN1CCC(CNC(=O)c2ccccc2C#N)C1 (stereo not given),-133.7
15,COc1cc(-c2ccc(F)c3c2OC(CN)C3)cc(OC)c1OC (stereo not given),-14
16,CC(C)c1nn(C)c(N(C)C)c1CNC1CCc2cc(F)ccc21.Cl (stereo not given),-3.129
17,O=C(O)C(F)(F)F.O=C(O)C(F)(F)F.c1nc(CNC2CCOCC2)c2n1CCCN(CC1CC1)C2,-115.6
18,COc1cc(N2C[C@H](C(=O)N3CCCC3)[C@@H]3CCO[C@@H]3C2)ncn1,-18.3
19,Fc1cccnc1N1CCCC(c2nccs2)C1 (stereo not given),-23.64
20,COCCN(C)C[C@@H]1CN(C(=O)c2cccc(C#N)c2)C[C@@H]1CO,-70.73
